Compounds without any hit were thinned out: in the full panel of roughly 83,000, 20% have a hit.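 In brief: 96-well plates, 48 h treatment, single concentration, percent growth endpoint.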 Active and inactive are the calls of the source. The calls were made as follows: active = growth percent below 10; inactive = the rest.
How the values were obtained:
Assay in all cases: NCI-60 one-dose screen, 48 h (100 = growth as untreated, 0 = no growth, -100 = all killed)
Conditions in all cases: 10 µM unless noted
T-47D breast = tested on: T-47D breast
BT-549 breast = tested on: BT-549 breast
MDA-MB-435 melanoma = tested on: MDA-MB-435 melanoma
MCF7 breast = tested on: MCF7 breast
HCT-116 colon = tested on: HCT-116 colon
HCC-2998 colon = tested on: HCC-2998 colon
KM12 colon = tested on: KM12 colon
SW-620 colon = tested on: SW-620 colon

Measured: growth

O=C(Nc1ccc(-n2cc(-c3ccncc3)c(-c3ccc(O)c(Cl)c3)n2)cc1)c1cc(C(F)(F)F)cc(C(F)(F)F)c1
inactive: T-47D breast 60.7% | BT-549 breast 53.3% | MDA-MB-435 melanoma 45.9% | MCF7 breast 58% | HCT-116 colon 40.3% | HCC-2998 colon 83.6% | KM12 colon 42.3%

CC(C)(C)C(=O)/C=c1/[nH]c(=O)/c(=C/c2ccccc2O)s1
active: MDA-MB-435 melanoma -25.9%
inactive: T-47D breast 41.3% | BT-549 breast 71.8% | MCF7 breast 28.1% | HCT-116 colon 21.2% | HCC-2998 colon 77.6% | KM12 colon 29.9%

O=C(Nc1cccc(-n2ccc3c(NC(=O)c4ccccc4)ncnc32)c1)Nc1ccc(Cl)c(C(F)(F)F)c1
inactive: T-47D breast 21.6% | BT-549 breast 45.9% | MCF7 breast 20% | HCT-116 colon 17% | HCC-2998 colon 40.8% | KM12 colon 12.5%
active: MDA-MB-435 melanoma -7.53%

COc1cc(-c2nc(N)n(CC(=O)Nc3ccc(/C(C)=N\O)cc3)n2)cc(OC)c1OC
inactive: T-47D breast 91.2% | BT-549 breast 108% | MDA-MB-435 melanoma 82% | MCF7 breast 89.2% | HCT-116 colon 101% | HCC-2998 colon 102% | KM12 colon 97.3%

O=C(N/N=C1\SCC(=O)N1c1ccccc1)c1cc(-c2cc3ccccc3o2)nn1-c1ccccc1
inactive: T-47D breast 101% | MDA-MB-435 melanoma 102% | SW-620 colon 104% | MCF7 breast 99.9% | HCT-116 colon 96.5% | HCC-2998 colon 176% | KM12 colon 119%

COc1ccc(-c2nnc(SCC(=O)N3CCN(c4cc5c(cc4F)c(=O)c(C(=O)O)cn5C4CC4)CC3)o2)cc1OC
inactive: T-47D breast 70.7% | BT-549 breast 69.1% | MDA-MB-435 melanoma 100% | MCF7 breast 83.6% | HCT-116 colon 55.3% | HCC-2998 colon 108% | KM12 colon 99.4%

CC(C)(CCN=C(N)Nc1ccccn1)c1ccc(C(F)(F)F)cc1
active: T-47D breast -29.7% | MCF7 breast -11.2% | HCT-116 colon -45% | HCC-2998 colon -25.1%
inactive: BT-549 breast 32.2% | MDA-MB-435 melanoma 18.7% | KM12 colon 13.5%

O=C(CNc1cccnc1)Nc1ccc(C(=O)/C=C/c2ccc(Cl)cc2)cc1
inactive: T-47D breast 89.9% | BT-549 breast 89.7% | MDA-MB-435 melanoma 68.5% | SW-620 colon 74.3% | HCC-2998 colon 86.2% | KM12 colon 69.3%

O=C(Nc1ccc(F)cc1)Nc1ccc(Cl)c([N+](=O)[O-])c1
inactive: BT-549 breast 42.4% | MDA-MB-435 melanoma 21.1% | HCC-2998 colon 20.2% | KM12 colon 12.4%
active: T-47D breast 6.68% | MCF7 breast 7.97% | HCT-116 colon 7.12%

Cc1ccc(/C=C2/C(=O)Nc3cc(Cl)c(-c4csc(N)n4)cc32)cc1
active: MDA-MB-435 melanoma -9.13%
inactive: T-47D breast 34.9% | BT-549 breast 53.4% | MCF7 breast 35.8% | HCT-116 colon 66% | HCC-2998 colon 91.4% | KM12 colon 44.5%

COc1ccccc1S(=O)(=O)Nc1ccc2c3c(cc(-c4cnn(C)c4)nc13)C(=O)N2C
inactive: T-47D breast 35.5% | BT-549 breast 62.6% | MDA-MB-435 melanoma 35.2% | MCF7 breast 16.5% | HCT-116 colon 28.2% | HCC-2998 colon 48.2% | KM12 colon 38.2%

Cc1[nH]n(C(=O)c2ccncc2)c(=O)c1N=Nc1ccc(S(=O)(=O)Nc2ccncn2)cc1
inactive: T-47D breast 113% | BT-549 breast 127% | MDA-MB-435 melanoma 117% | MCF7 breast 102% | HCT-116 colon 92.6% | HCC-2998 colon 113% | KM12 colon 109%

CCN(CC)CCNc1ccc([N+](=O)[O-])c2sc3cc(Cl)ccc3c(=O)c12
inactive: T-47D breast 103% | BT-549 breast 89.9% | MDA-MB-435 melanoma 72.8% | MCF7 breast 24.6% | HCT-116 colon 11.8% | HCC-2998 colon 47.3% | KM12 colon 66.6%

O=C1/C(=C/c2cccc3cnccc23)Cc2cc(F)ccc21
inactive: T-47D breast 42.7% | BT-549 breast 89% | MDA-MB-435 melanoma 101% | MCF7 breast 58.9% | HCT-116 colon 80.7% | HCC-2998 colon 106% | KM12 colon 92.1%

CCCc1nn2c(CCC(=O)c3nc4ccc([N+](=O)[O-])cc4[nH]3)nnc2s1
inactive: T-47D breast 102% | BT-549 breast 111% | MDA-MB-435 melanoma 103% | SW-620 colon 97.6% | HCC-2998 colon 100% | KM12 colon 104%

COc1ccc(Cl)cc1NC(=O)c1cc2c(n1C)-c1nc(NC(=O)C(C)(C)C)sc1CC2
inactive: T-47D breast 64.5% | BT-549 breast 94.6% | MDA-MB-435 melanoma 102% | MCF7 breast 79.4% | HCT-116 colon 85.4% | HCC-2998 colon 118% | KM12 colon 94.8%

COc1ccc(OC)c(NCC(=O)n2nc(/C=C\c3ccc(O)c(OC)c3)cc2/C=C\c2ccc(O)c(OC)c2)c1
active: MDA-MB-435 melanoma 5.88% | SW-620 colon 9.13%
inactive: T-47D breast 15.5% | BT-549 breast 17.1% | HCC-2998 colon 18% | KM12 colon 11.1%

COc1ccccc1P(c1ccccc1OC)c1ccccc1OC
active: HCC-2998 colon -97.4%
inactive: T-47D breast 87.6% | MDA-MB-435 melanoma 115% | SW-620 colon 103% | MCF7 breast 95.9% | HCT-116 colon 94.2% | KM12 colon 86.4%

COc1ccc(/C=C2/C(=O)Nc3cc(Cl)c(-c4csc(N)n4)cc32)cc1
active: MDA-MB-435 melanoma -14.4%
inactive: T-47D breast 23.5% | BT-549 breast 33.4% | MCF7 breast 25% | HCT-116 colon 36.2% | HCC-2998 colon 77.3% | KM12 colon 25.7%

O=C1c2ccccc2OC=C(c2ccccc2)N1CCCCN1CCCCC1
inactive: BT-549 breast 32.5% | MDA-MB-435 melanoma 67.4% | MCF7 breast 38.6% | HCT-116 colon 27.2% | HCC-2998 colon 69.1% | KM12 colon 49.2%
active: T-47D breast 0.353%

COc1cc(CN(c2ccc(Cl)cc2)C2OC(=O)c3ccccc32)cc(OC)c1OC (configuration not stated)
inactive: T-47D breast 42.3% | BT-549 breast 44.8% | MCF7 breast 31.3% | HCT-116 colon 28% | HCC-2998 colon 73.8% | KM12 colon 31.8%
active: MDA-MB-435 melanoma -45%

CNCCCOc1c(Br)cc(CCNC(=O)/C(Cc2cc(Br)c(OC)c(Br)c2)=N/O)cc1Br
active: T-47D breast -27.5% | MDA-MB-435 melanoma -59.6% | MCF7 breast -40.3% | HCT-116 colon -91.6% | HCC-2998 colon -49.5% | KM12 colon -1.14%
inactive: BT-549 breast 48%

COc1ccc(Cn2cc3c(c2-c2cc(OC)c(OC)c(OC)c2)CCc2c(CO)noc2-3)cc1
inactive: T-47D breast 64.3% | MCF7 breast 19.6% | HCC-2998 colon 26.5% | KM12 colon 16.5%
active: BT-549 breast 0.154% | MDA-MB-435 melanoma -27.1% | HCT-116 colon 7.89%

CCn1c(SC)nnc1-c1cc2c([nH]c3ccccc32)c(-c2cccc(O)c2)n1
inactive: T-47D breast 10.8% | BT-549 breast 29.4% | MCF7 breast 13.8% | HCT-116 colon 13.2% | HCC-2998 colon 41.5% | KM12 colon 11.5%
active: MDA-MB-435 melanoma -32.4%

Nc1ccc(S(=O)(=O)Nc2cc(I)cc(I)c2)cc1
inactive: T-47D breast 105% | BT-549 breast 118% | MDA-MB-435 melanoma 106% | MCF7 breast 120% | HCT-116 colon 99.5% | HCC-2998 colon 105% | KM12 colon 111%

CC(=O)N1N=C(CCC(=O)c2nc3ccc([N+](=O)[O-])cc3[nH]2)OC1c1ccc(O)cc1 (configuration not stated)
inactive: T-47D breast 85.5% | BT-549 breast 101% | MDA-MB-435 melanoma 105% | SW-620 colon 102% | HCC-2998 colon 98.7% | KM12 colon 95.8%

Cc1nccc2c3ccc(OCc4cn(Cc5ccc(Br)cc5)nn4)cc3n(CCCc3ccccc3)c12
inactive: T-47D breast 93.3% | BT-549 breast 88.2% | MDA-MB-435 melanoma 96.7% | MCF7 breast 75.2% | HCT-116 colon 63.6% | HCC-2998 colon 84.7% | KM12 colon 92.6%

CCNC(=O)Oc1ccc(/C(=C(/CC)Cc2ccccc2)c2ccc(OCCN3CCOCC3)cc2)cc1
inactive: T-47D breast 20.5% | BT-549 breast 69.9% | MDA-MB-435 melanoma 49.9% | MCF7 breast 22.5% | HCT-116 colon 41.6% | HCC-2998 colon 79.5% | KM12 colon 37.3%

— PubChem BioAssay (NCI)
